# Compounds with a hit are over-represented: about 2% of the library has one in this group of screens.
# Neddyl block: inhibitors of human cullin neddylation; P61081+Q13564; TR-FRET cullin neddylation, biochemical; inhibition, % at 25 µM; 360,000 tested, 0.58% active; AID 651699; in the data active = inhibition above about 36%
# DAGLB inhibitor: blocks human DAGLB lipase activity; 340,000 tested, 0.059% active; Q8NCG7; HEK293T DAGLB membrane lysate, EnzChek fluorogenic substrate; AID 504411; inhibition, % at 5.17 µM; in the data active = inhibition above about 34%;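 also: 0% = enzyme with vehicle and 100% = wells lacking enzyme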
# NadD block: inhibitors of Staphylococcus aureus NadD; purified NadD enzyme, colorimetric absorbance read-out; inhibition, % at 20 µM; 360,000 tested, 0.78% active; AID 602399; in the data active = inhibition above about 26%
# HGIII-sPLA2 inh: Blocks human group III sPLA2 activity | Q9NZ20 | QFRET BODIPY PC-A2 liposome hydrolysis, fluorescence | inhibition, % at 12.2 µM | 370,000 tested, 0.56% active;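 active = inhibition above mean plus 3 SD of compounds lying within the high and low control bounds, cut at about 19% in these data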;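 also: 0% = median of test compound wells and 100% = no enzyme DMSO wells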
# Target sequence (Q9NZ20 whole entry, looked up): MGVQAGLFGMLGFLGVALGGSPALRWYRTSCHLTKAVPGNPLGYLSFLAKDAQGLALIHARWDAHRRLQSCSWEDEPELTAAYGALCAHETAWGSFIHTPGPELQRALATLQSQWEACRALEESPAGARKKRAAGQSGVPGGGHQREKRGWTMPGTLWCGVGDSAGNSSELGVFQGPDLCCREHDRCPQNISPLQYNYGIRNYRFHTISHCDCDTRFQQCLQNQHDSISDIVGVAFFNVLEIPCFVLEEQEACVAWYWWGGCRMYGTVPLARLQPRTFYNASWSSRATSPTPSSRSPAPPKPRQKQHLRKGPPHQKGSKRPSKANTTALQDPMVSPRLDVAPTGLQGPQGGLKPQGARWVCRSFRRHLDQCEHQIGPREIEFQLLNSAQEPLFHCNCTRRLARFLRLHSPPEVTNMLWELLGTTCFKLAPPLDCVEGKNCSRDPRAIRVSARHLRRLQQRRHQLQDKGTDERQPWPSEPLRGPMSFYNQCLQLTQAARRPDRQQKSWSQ
# ARNT TACC3 PPI: ARNT/TACC3 interaction disruption; Q9Y6A5; AlphaScreen His-ARNT PAS-B/GST-TACC3 binding, luminescence; TACC3 fragment carries E629A point mutation; inhibition, % at 9.99 µM; 390,000 tested, 0.66% active;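 active = mean inhibition of replicates at least 50% and at least half of replicates each reaching 50%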;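 also: 0% = complete ARNT plus TACC3 wells and 100% = ARNT alone without TACC3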
# Neddyl conf: cullin neddylation inhibition, confirmation; 1,800 tested, 13% active; shares compounds with Neddyl block; calls only at 25 µM; TR-FRET cullin neddylation biochemical assay; in the data active = inhibition above about 40%;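 also: neddylation substrate is the cullin 1 ring ligase complex with SKP2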
# Starred values were filed as active, the others as inactive; i = inactive; / = not tested or not shown; + = active, no number.
SMILES,Neddyl block,DAGLB inhibitor,NadD block,HGIII-sPLA2 inh,ARNT TACC3 PPI,Neddyl conf
COc1ccc(C#Cc2cnc3c(c2)C(=O)N([C@H](C)CO)C[C@H](C)[C@H](CN(C)C(=O)c2ccccc2F)O3)cc1,/,/,/,/,3,/
O=C(CNc1cc([N+](=O)[O-])ccc1NCCO)Nc1cccc(S(=O)(=O)N2CCCCC2)c1,-33,12,3,-8,22,/
CN(C)CCN(Cc1cc2cc3c(cc2[nH]c1=O)OCO3)C(=S)NCc1ccco1,40*,3,-1,2,-4,i
CCOC(=O)C1=C(c2ccccc2)NC(=S)NC1c1cccc([N+](=O)[O-])c1 (configuration not stated),-16,-2,-5,16,-2,/
CCOCCn1c2ccccc2c2nc3ccccc3nc21,41*,-4,-2,4,-3,i
O=C(NC1CCC1)[C@@H]1N[C@@H]2c3ccc(-c4cccc(F)c4)c(=O)n3C[C@@H]2[C@H]1CO,/,/,/,/,-4,/
CC1CCCCC1NC(=O)c1c(O)nc2ccccn2c1=O (configuration not stated),40*,2,-1,9,-7,i
Cc1sc(NC(=O)c2ccco2)c(CN2CCN(c3ccc(F)cc3)CC2)c1C,29,-5,4,7,-6,/
C[C@H]1CN([C@@H](C)CO)C(=O)CCCn2nncc2CO[C@@H]1CN(C)C(=O)Nc1cccc(Oc2ccccn2)c1,/,/,/,/,-3,/
C[C@@H]1CCCCO[C@H](CN(C)S(=O)(=O)c2ccccc2)[C@H](C)CN([C@@H](C)CO)C(=O)c2cc(NC(=O)CCC(F)(F)F)ccc2O1,/,/,/,/,-3,/
CCCCC1OC23CCCCC2C(C#N)(C#N)C1(C#N)C(=N)O3 (configuration not stated),50*,-1,4,-8,/,/
CC1CCCC(C)N1/N=C/c1ccc(N(C)C)cc1 (configuration not stated),0,0,-11,6,8,/
COc1ccc(/C=N/NC(=O)c2ccc(N(C)S(=O)(=O)c3ccccc3)cc2)c(OC)c1,43*,-2,0,0,-12,i
CCCc1c(C(=O)N/N=C/c2c(OC)ccc3ccccc23)nnn1-c1nonc1N,49*,1,27,4,-3,i
Cc1cc(C)cc(S(=O)(=O)N2CCN(c3nc(-c4cccs4)nc4ccccc34)CC2)c1,/,/,/,14,/,/
CCOc1ccc2[nH]c(=O)c(CN(Cc3cccs3)C(CC)c3nnnn3C(C)(C)CC)cc2c1 (configuration not stated),45*,-1,-1,2,-2,i
O=C(Nc1ccc2c(c1)C(=O)NC2=O)c1ccc(S(=O)(=O)N2CCCC2)cc1,37*,-2,0,0,-8,i
COc1ccc(-c2cc(C(=O)N/N=C(\C)c3cccnc3)c3ccccc3n2)cc1,/,-3,2,-1,-2,/
C[C@@H](NC(=O)C[C@H]1C[C@H]2c3cc(NC(=O)CN(C)C)ccc3O[C@H]2[C@H](CO)O1)c1ccccc1,/,/,/,/,6,/
C[C@H](CO)N1C[C@H](C)[C@H](CN(C)Cc2ccncc2)Oc2ncc(C#CC3CCCCC3)cc2C1=O,/,/,/,/,0,/
Cc1cccc(C(=O)OCC(=O)NC(C)CCc2ccccc2)c1 (configuration not stated),-3,-1,-5,6,-5,/
CO[C@@H]1CN(C)C(=O)c2ccc(NC(=O)c3ccc(Oc4ccccc4)cc3)cc2OC[C@H](C)NC[C@H]1C,/,/,/,/,-8,/
COc1ccc(-c2cc(-c3ccccc3)nc(SCC(=O)Nc3ncc(C)s3)c2C#N)cc1,-388,-2,34*,-7,-1,/
CCC12CCCN3CCc4c(n(c5ccccc45)C(O)(C(=O)OC)C1)C32 (configuration not stated),28,-1,3,-3,11,/
CCCCCCc1c(O)c2ccccc2[nH]c1=O,35,-1,4,8,-4,/
SMILES,Neddyl block,DAGLB inhibitor,NadD block,HGIII-sPLA2 inh,ARNT TACC3 PPI,Neddyl conf
CCN1[C@H](C(=O)NCc2ccccc2)[C@@H](CO)[C@@H]2Cn3c(ccc(-c4ccccc4)c3=O)[C@@H]21,/,/,/,/,-11,/
COC(=O)C1CCN(Cc2cn(-c3ccccc3)nc2-c2ccc3c(c2)OCO3)CC1,40*,-6,-5,-4,7,i
Cc1cc(=O)oc2c(C)c(OCC(=O)N(C)C)ccc12,41*,-2,3,1,1,i
Cc1[nH]c2ccccc2c1/C=N/NC(=O)c1cccc(S(=O)(=O)Nc2ccccc2Cl)c1,44*,7,13,-23,-10,i
CN(C)C(=O)C[C@@H]1CC[C@@H]2[C@H](COC[C@H](O)CN2CC2CC2)O1,/,/,/,/,-6,/
COC(=O)[C@@H]1[C@@H](CO)[C@@H]2Cn3c(ccc(-c4ccccc4F)c3=O)[C@@H]2N1Cc1ccccc1,/,/,/,/,26,/
CC(NO)/C(=N\O)c1cccs1 (configuration not stated),2,-2,2,24*,3,/
CC(C)CNc1oc(-c2ccccc2Cl)nc1C#N,42*,-3,-4,-1,38,i
CCOC(=O)C(=CNc1ccc(O)c(C(=O)OC)c1)C(=O)OCC,43*,0,-3,0,6,i
Cc1ccccc1NC(=O)CSc1n[nH]c(-c2ccccn2)n1,-1,-1,-1,1,64*,/
Cc1cc(C)cc(N(CC(=O)NC2CCCC2)C(=O)C2(C)CC(=O)N=C3C=CC=CN32)c1 (configuration not stated),52*,-1,-2,-4,-8,+
CSc1nccc(-c2nn(-c3ccc(C)cc3)ccc2=O)n1,20,1,2,2,58*,/
O=C(Nc1ccccc1N1CCCCC1)c1cccc(Cl)c1,10,-13,-3,-2,-8,/
O=C(C[C@H]1CC[C@H]2[C@@H](COC[C@H](O)CN2Cc2nccs2)O1)NCc1ccc(Cl)cc1,/,/,/,/,-4,/
COc1ccccc1Nc1nc(-c2c(C)nc3ncccn23)cs1,1,0,1,7,45*,/
CCOC(=O)/C=c1\s/c(=C\c2ccc3c(c2)OCCO3)c(=O)n1CC(=O)NCC1CCCO1 (configuration not stated),43*,0,1,2,-3,i
Cc1nnn(-c2nonc2N)c1C(=O)N/N=C/c1cccc2ccccc12,43*,-2,-1,3,/,i
O=C(CCN1C(=O)/C(=C/C=C/c2ccccc2)SC1=S)Nc1ccccn1,0,6,37*,1,1,/
COC(=O)CCC(=O)OC1(C)C(=O)C=C2C=C(C3CC3)N(CCN3CCOCC3)C=C2C1=O (configuration not stated),5,-3,-1,11,3,/
CCCNC(=O)N1[C@@H]2CN(C(=O)c3ccccc3)c3ccccc3[C@@H]2[C@@H]1CO,/,/,/,/,-13,/
Cc1ccc(S(=O)(=O)Nc2ccc3c(c2)C(=O)N([C@@H](C)CO)C[C@H](C)[C@@H](CN(C)Cc2ccc(C(F)(F)F)cc2)OCCCC[C@@H](C)O3)cc1,/,/,/,/,10,/
Cc1cc(C)c2c(NC(=O)CCl)nn(C)c2n1,40*,-3,-6,8,-4,i
COC(=O)c1[nH]c2ccc(Cl)cc2c1NC(=O)c1ccccc1[N+](=O)[O-],-7,0,-4,2,-3,/
CCN1C(=O)CCN(C2CCCC2)c2nc(Nc3ccc(C(=O)NC4CCN(C)CC4)cc3OC)ncc21,31*,-5,-8,0,8,i
O=C(CNC(=O)c1ccccc1Br)N/N=C/c1ccccc1O,40*,0,-1,0,2,i
COc1ccc(-n2ncc3c(NCCCN4CCOCC4)ncnc32)cc1,42*,1,-11,2,1,i
